# Screens: PubChem, National Center for Advancing Translational Sciences (NCATS)
# MARV entry inh – qHTS for inhibitors of binding or entry into cells for Marburg Virus; Marburg virus pseudotyped entry inhibition, cell reporter; Potency, µM (series often up to 37.8 µM), inactives show at the highest dose activity change, negative = inhibition, most hits filed as inhibitors; 1.8% of 300,000 active; calls by dose curve; tested in HEK293 cells; also: potency is read from the fitted curve at half-maximal effect; % is scaled to controls: 0 for no effect and ±100 for the full control effect
# Shiga inhibitor – A qHTS for Small Molecule Inhibitors of Shiga Toxin. Vero cells, Shiga toxin protein synthesis inhibition reporter. inhibition, % at 38.7 µM. 9.2% of 290,000 active. AID 2315, 2010; in the data active = inhibition mostly above about 28%, no sharp cut-off; inactive = mostly below about 43%; also: 0% is about no effect
# Pf growth 96h – Primary qHTS for delayed death inhibitors of the malarial parasite plastid, 96 hour incubation; AID 504834, 2011; P. falciparum luciferase reporter growth, 96 h; Potency, µM (doses to about 28.7 µM), for the others: at the top dose activity change, negative = inhibition, usual class: inhibitors; 6.9% of 320,000 active; also: potency is read from the fitted curve at half-maximal effect; % is scaled to controls: 0 for no effect and ±100 for the full control effect
#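 Two-generation exposure (96 h) targets delayed-death phenotype. Reporter parasites carrying integrated firefly luciferase, in red cells at 2% hematocrit and 0.05% parasitemia final, kept at 37 C, 5% CO2; luminescence loss indicates inhibition.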
# Cycloheximide cs – Cycloheximide Counterscreen for Small Molecule Inhibitors of Shiga Toxin; cell reporter, cycloheximide protein synthesis inhibition counterscreen; max response, %; 12% of 300,000 active; AID 2314, 2010; in the data active = max response mostly above about 13%, no sharp cut-off; inactive = mostly below about 14%; also: read at 38.3 µM for the half of the compounds with a filed dose; 0% is about no effect
# Lassa entry inh – qHTS for Inhibitors of binding or entry into cells for Lassa Virus. Lassa virus pseudotype entry inhibition, cell reporter. AID 540256, 2011. 1.2% of 300,000 active. Potency, µM (series often up to 37.9 µM), without a hit: at the highest dose activity change, negative = inhibition, hits mostly inhibitors; calls by dose curve; tested in HEK293 cells; also: potency is read from the fitted curve at half-maximal effect; % is scaled to controls: 0 for no effect and ±100 for the full control effect; nearly all actives have a fitted effect of over 50% in size
# Pf growth 48h – Primary qHTS for delayed death inhibitors of the malarial parasite plastid, 48 hour incubation; Potency, µM (top dose mostly 28.7 µM), without a hit: at the highest dose activity change, negative = inhibition, actives largely listed as inhibitors; 5.9% of 310,000 active; P. falciparum luciferase growth in erythrocytes, 48 h; AID 504832, 2011; also: potency is read from the fitted curve at half-maximal effect; % is scaled to controls: 0 for no effect and ±100 for the full control effect
#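 A one-generation exposure of luciferase-tagged malaria parasites in RPMI 1640/Albumax erythrocyte culture, 37 C and 5% CO2. Inhibition is inferred from decreased luminescence after adding detection reagent.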
# * hit, by the source's call; ? = inconclusive; . = no result given; [ ] = dose if it differs, or a comment. A selection: hits, their analogues and other compounds. The true share with any hit is near 19%. Unless noted, calls follow the shape of the dose curve; as a rule, active = well fitted inhibition curve with a large enough effect; inconclusive = small, poorly fitted or top-dose-only effect, or another doubt; inactive = no such curve, though single readings can be large or run the other way.
SMILES,MARV entry inh,Shiga inhibitor,Pf growth 96h,Cycloheximide cs,Lassa entry inh,Pf growth 48h
O=C1c2ccccc2NC(c2ccc3c(c2)OCCO3)N1c1ccc2c(c1)OCCO2 (stereo not given),8.9µM*,81*,133%,44*,?,46%
Cc1ccc(CONC(=O)c2cccc(C)c2)cc1,.,.,13%,.,.,-7%
O=C1CCCC2=C1C(c1ccc(Cl)cc1)n1c(s/c(=C\c3ccc4ccncc4c3)c1=O)=N2 (stereo not given),-11%,1,?,-1,16%,?
CCc1ccc(NC(=O)N(Cc2ccco2)C(C)c2cccs2)cc1 (stereo not given),?,52*,0%,21*,?,?
CC(C(=O)NCC1CCCCC1)N(C)Cc1ccc(Br)cc1 (stereo not given),?,-5,-3%,-3,2%,12%
CCCCC(=O)Nc1ccc(C(=O)N2CCCC(C(=O)OCC)C2)cc1 (stereo not given),0%,13,59%,20*,-6%,?
Nc1c(-c2ccc(Cl)cc2)cnn1-c1cccc(C(F)(F)F)c1,?,41,136%,19,22%,94%
N#C/C(=C\c1cn(CC(=O)N2CCCC2)c2ccccc12)C(=O)NCc1ccc2c(c1)OCO2,2%,9,?,5,1%,15%
CC(C)N1C(=O)CN(C2CCCCCC2)C(=O)C1c1ccccc1F (stereo not given),?,187*,?,60*,28%,?
C[C@H](NC(=O)N1CCn2c1nc1ccccc12)C(=O)NCc1ccccc1,.,0,-7%,-2,.,-11%
O=C(COc1ccccc1)N=C1SC2CS(=O)(=O)CC2N1c1ccccc1 (stereo not given),.,-6,0%,-2,.,14%
O=C1Nc2ccc(F)cc2C12Nc1ccccc1-c1nnc(SCc3ccccc3F)nc1O2 (stereo not given),1%,-18,7%,11,2%,107%
CC(C)(C)NC(=O)N1CCC(C(=O)O)CC1,.,.,.,.,0%[46.1 µM],.
COc1ccc(S(=O)(=O)N(C)CC(=O)N2CCN(c3ccc(F)cc3)CC2)cc1OC,4%,-14,.,-3,-18%,-23%
CCc1cc(=O)oc2cc(C)cc(OC(C)C(=O)NCc3ccncc3)c12 (stereo not given),-14%[46.1 µM],-7,9.3µM*,3,2%[46.1 µM],?
CN(Cc1ccccc1NC(=O)c1ccc(S(=O)(=O)N(C)C)cc1)C1CCCCC1,.,-15,?,-2,.,?
Cc1ccc(CNC(=O)C(=O)NCC2OCCCN2S(=O)(=O)c2ccc(F)cc2)cc1 (stereo not given),-16%,-13,7%,-2,-13%,-3%
CC(=O)c1cn(CC(=O)Nc2ccc(C)cc2C)c2ccccc12,?,-7,.,1,?,?
COc1ccc(C2C(C(=O)c3cccs3)=C(O)C(=O)N2c2cccc(C)n2)cc1OC (stereo not given),.,32*,21%,19*,.,6%
O=C(N/N=C/c1ccc2c(c1)OCO2)c1cc(-c2ccccc2Cl)nc2ccccc12,-11%,23,10µM*,16,2%,?
O=C(COC(=O)c1cc2ccccc2o1)c1ccccc1,27%[46.1 µM],117*,?,39*,13%,9%
CCN1CC2=C(OC(N)=C(C#N)C2c2cccs2)/C(=C/c2cccs2)C1 (stereo not given),?,-16,54%,-1,?,12µM*
Cc1ncc(CN2CCCC(C(=O)Nc3ccc(-c4cccc(F)c4)cc3)C2)n1C (stereo not given),?,14,3%,10,?,15µM*
O=[N+]([O-])c1ccc(-c2ccccc2)c([As](=O)(O)O)c1,.,1,2.1µM*,-4,.,12µM*
CC(=O)N1CCN(c2cc3c(cc2F)c(=O)c(C(=O)O)cn3C2CC2)CC1,15%,-4,-89%[5.75 µM],-2,7%,?
SMILES,MARV entry inh,Shiga inhibitor,Pf growth 96h,Cycloheximide cs,Lassa entry inh,Pf growth 48h
O=C(CSc1nc2ccccc2s1)Nc1cc(S(=O)(=O)N2CCOCC2)ccc1O,0%,17,?,20*,11%,16%
O=C(CCc1nc2ccccc2c(=O)[nH]1)NCc1cccc(Cl)c1,-18%,-6,.,1,?,20%
O=C(c1ccccc1)C(CN1CCCC1)c1ccccc1 (stereo not given),7.1µM*,-21,12µM*,-5,7.9µM*,?
Cc1ccc2cc(CN(CC3CCCO3)C(=O)NC3CCCCC3)c(=O)[nH]c2c1C (stereo not given),2%,-2,3%,-2,4%,9%
COC(=O)c1c(C)[nH]c(C(=O)COc2ccc3ccc(=O)oc3c2)c1C,.,.,9%,.,.,?
Cc1cc(C)c(S(=O)(=O)N2CCCCC2CCNC(=O)C(=O)NC2CC2)c(C)c1 (stereo not given),?,.,?,.,0.89µM*,9.3µM*
COc1cc(/C=N/NC(=S)NC2CC3CC2C2C=CCC32)ccc1O (stereo not given),?,89,?,34*,?,8.3µM*
OC(CNc1nc(-c2cccnc2)nc2ccccc12)c1ccccc1 (stereo not given),?,-5,?,-6,?,?
O=c1cc(N2CCc3ccccc32)[nH]c(=O)n1-c1ccccc1Cl,-9%[46.1 µM],11,26%,0,9%[46.1 µM],7%
CCCCC12CN3CCN(CC(C3)/C1=N\NC(=O)c1ccccc1N)C2,?,83*,9%,46*,?,25%
COc1cccc(/C=C2\SC(=O)N(CCC(=O)NNC(=O)c3cccc(Cl)c3)C2=O)c1,-18%,-9,66%,-5,1.6µM*,22%
COc1ccc(/C=C/C(=O)OCC(=O)NCCC2=CCCCC2)cc1OC,.,-9,0%,7,.,3%
COc1cc(C(=O)Nc2ccccc2-c2nc(-c3ccccc3)no2)cc(OC)c1OC,3%[46.1 µM],20,.,-4,5%[46.1 µM],.
O=C(O)CCNc1nc(-c2ccccc2)nc2ccccc12,?,45,0%,-1,15%,-2%
Cc1cc(OCC(=O)Nc2cccnc2)c2c(C)cc(=O)oc2c1,.,-10,?,-8,.,?
O=[N+]([O-])c1ccccc1Oc1cnc2ccccc2n1,-14%[46.1 µM],-3,-4%,2,?,3%
O=C(CN1CCN(c2ccccc2)CC1)Nc1cccc(C(F)(F)F)c1,-7%,13,-24%,-2,?,5%
Cc1cc(S(=O)(=O)NC(C)C)ccc1OCC(=O)N1CCN(Cc2ccc3c(c2)OCO3)CC1,?,-4,8%,-2,8.2µM*,?
COCc1nc2sc3c(c2c(=O)[nH]1)CCCC3,17%,22,18%,17*,13%,6%
CCOc1cc(C(c2c(C)[nH][nH]c2=O)c2c(C)[nH][nH]c2=O)ccc1OS(=O)(=O)c1ccc(C)cc1,4%,5,.,-4,8%,15µM*
